Laboratory results reported in article PMC4336329 (PLoS ONE, 2015).
The campaign covered roughly 310,000 compounds. About 14,000 (4.5%) showed an effect of 50% or more. Effects have a minus sign here. The sample holds strong results, similar compounds and a random draw of the others, so the mix is not that of the screen.

target: human ether-à-go-go-related gene (hERG) potassium channel (human, UniProt Q12809); assay: primary screen, population patch clamp on CHO cells stably expressing hERG; higher = less effect of the substance
Sequence (Q12809 whole entry, looked up): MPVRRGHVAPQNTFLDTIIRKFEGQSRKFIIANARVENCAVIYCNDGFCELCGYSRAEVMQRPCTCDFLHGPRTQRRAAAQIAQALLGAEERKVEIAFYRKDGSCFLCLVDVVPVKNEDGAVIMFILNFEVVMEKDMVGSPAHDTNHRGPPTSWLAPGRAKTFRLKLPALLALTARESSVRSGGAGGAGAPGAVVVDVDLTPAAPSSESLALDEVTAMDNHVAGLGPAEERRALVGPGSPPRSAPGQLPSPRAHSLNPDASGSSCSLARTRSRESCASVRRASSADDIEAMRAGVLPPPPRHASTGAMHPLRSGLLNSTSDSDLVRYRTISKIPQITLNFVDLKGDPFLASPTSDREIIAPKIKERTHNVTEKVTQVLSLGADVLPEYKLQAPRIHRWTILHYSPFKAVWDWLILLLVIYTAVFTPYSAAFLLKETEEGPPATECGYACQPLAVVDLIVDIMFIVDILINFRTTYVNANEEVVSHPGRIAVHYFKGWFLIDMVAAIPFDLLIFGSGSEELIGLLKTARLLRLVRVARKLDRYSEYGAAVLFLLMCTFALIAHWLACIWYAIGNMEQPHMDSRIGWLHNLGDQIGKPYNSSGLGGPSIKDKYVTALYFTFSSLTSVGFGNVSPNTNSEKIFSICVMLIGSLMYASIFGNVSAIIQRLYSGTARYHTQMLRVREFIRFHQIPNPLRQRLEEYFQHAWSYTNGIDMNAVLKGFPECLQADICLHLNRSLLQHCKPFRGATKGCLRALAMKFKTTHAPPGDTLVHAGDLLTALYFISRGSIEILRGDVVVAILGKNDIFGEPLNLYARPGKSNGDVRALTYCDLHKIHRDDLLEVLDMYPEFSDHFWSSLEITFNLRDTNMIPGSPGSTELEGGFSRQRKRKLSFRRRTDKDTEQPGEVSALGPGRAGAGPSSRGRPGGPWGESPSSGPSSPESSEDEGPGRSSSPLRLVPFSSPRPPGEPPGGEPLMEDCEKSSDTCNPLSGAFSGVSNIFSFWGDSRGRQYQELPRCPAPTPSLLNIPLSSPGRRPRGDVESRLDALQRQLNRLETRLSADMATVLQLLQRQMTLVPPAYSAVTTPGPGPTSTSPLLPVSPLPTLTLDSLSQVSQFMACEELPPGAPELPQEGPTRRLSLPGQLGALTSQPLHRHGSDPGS
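Note: peak tail current of the secondary pulse compared with the same well before compound.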

Structure (SMILES)	hERG current change (%, negative = inhibition) at 10uM [%]
Cc1ccc(CN2CCN(CC(=O)N3CCC(C(N)=O)CC3)C2=O)cc1	5.43
C=CCN(CC=C)S(=O)(=O)c1ccc(NC(=S)NC(=O)/C=C/c2ccc(C)cc2)cc1	6.12
Cc1ccc(NC(=O)Cc2ccccc2Cl)cc1S(=O)(=O)N(C)C	0.299
O=c1oc2ccccc2n1CCn1c2ccccc2c2nc3ccccc3nc21	10.7
CCCCOc1ccc(C(=O)N2CCNC(=O)C2CC(=O)OC(C)C)cc1 (stereo not shown)	13.1
O=C(O)Cn1nnc(-c2ccc(OCc3ccccc3)cc2)n1	23.9
Cc1cc(=O)n2nc(N3CCC(C(=O)NCc4ccc(F)cc4)CC3)sc2n1	-55.5
COc1ccc(CNC(=O)Cn2nc(Cc3cccnc3)c3ccccc3c2=O)cc1	-43.3
CCOc1cccc(=O)c2c(C)n(CC3CCCO3)c(C)c12 (stereo not shown)	-2.39
COc1ccc(CC(=O)Nc2ccc(C#N)c(Cl)c2)cc1S(=O)(=O)N1CCOCC1	-68.1
COc1ccc(NC(=O)CSc2nccn2Cc2ccco2)cc1OC	11.3
COc1cccc(CNc2nc3nc(C)c(Cl)c(C)n3n2)c1	-57.9
COC(=O)C1=C(C)N(CCC2=CCCCC2)C(=O)C1	1.46
Cc1nc2ncnn2c(N2CCC(C(=O)NC3CCCC3)CC2)c1Cc1ccccc1	-57.4
O=C(O)c1cn(-c2ccccc2)nc1-c1ccc(F)cc1	23.6
CCCN1C(=O)C(NS(=O)(=O)c2ccc(N)cc2)(C(F)(F)F)C(C(=O)OC)=C1C (stereo not shown)	10.1
COc1ccc([C@H]2CC(=O)C=C(c3cc(Cl)ccc3OC)C2)cc1	7.4
CN1CCN(c2nc(-c3ccccn3)nc3ccccc23)CC1	-51.4
CN(C)CC1CCCCC1OC(=O)/C=C/c1ccccc1.Cl (stereo not shown)	-33.2
O=C(c1ccc(Cl)cc1)N1CCCOC1	15.2
CCOc1ccc(CC(=O)N/N=C/c2cccnc2)cc1OCC	14
COc1cc([N+](=O)[O-])ccc1NC(=O)CN1CCN(C(=O)c2ccco2)CC1	-78.4
C#CC[N+]1(CC#Cc2ccccc2)CCCCC1.[I-]	2.16
Cc1ccc(CNC(=O)CSc2nc3ccsc3c(=O)n2NC(=O)c2ccccc2)cc1	-9.41
COc1ccccc1N(C(=O)c1snc(C(N)=O)c1N)C(C(=O)NC1CCCC1)c1ccco1 (stereo not shown)	-35.4

Structure (SMILES)	hERG current change (%, negative = inhibition) at 10uM [%]
CC(=O)Nc1ccc(S(=O)(=O)Nc2cc(-c3ccccc3)nn2C)cc1	18.5
Cc1ccc(-c2nn(-c3cccc(F)c3)cc2CNCc2cccnc2)o1	-51.6
OC(CNCCc1ccc(Cl)cc1)COc1cc(Cl)ccc1Cl (stereo not shown)	-56.6
COCCn1c(=S)[nH]c2cc(C(=O)NCCc3ccccc3)ccc2c1=O	-2.2
Cc1ccc(C#N)c(SCc2ccccc2[N+](=O)[O-])n1	2.72
CC(=O)NCCOC(=O)c1nn(Cc2ccccc2)c(=O)c2ccccc12	-22.4
Cc1ccc(N2CC(O)Cn3c2nc2c3c(=O)[nH]c(=O)n2C)cc1 (stereo not shown)	13.3
CCCOC(=O)c1cccc(NC(=O)COc2ccc([N+](=O)[O-])cc2)c1	-26.9
CCN(CC)c1ccc(NC(=O)CCNS(=O)(=O)c2ccc3c(c2)CCC(=O)N3)c(C)c1	5.77
C=CCn1c(COc2cccc(C)c2)nnc1SCn1nnc2ccccc2c1=O	-5.37
Cc1c(NC(=O)/C=C/c2cn(-c3ccccc3)nc2-c2ccc(F)cc2)c(=O)n(-c2ccccc2)n1C	7.47
Cc1cccc(NC(=O)CSc2nc(=O)n(CCN3CCOCC3)c3c2CCCC3)c1C	-23.6
Cc1noc(C)c1COC(=O)Cc1ccc(Cl)cc1	-5.13
CC(Sc1ncc(C(F)(F)F)cc1Cl)C(=O)NC(N)=O (stereo not shown)	0.58
Cc1cc(C)c2c(n1)SCC(=O)N2CC(=O)Nc1cc(F)ccc1F	-7.16
Cc1ccnc(NCc2ccccc2O)c1	14.6
CCC(=O)N(CCC(Cc1ccccc1)c1ccco1)Cc1ccco1 (stereo not shown)	-1.81
CN(C)c1ccc(-n2cccc2/C=C/[N+](=O)[O-])cc1	20.2
Cc1ccc(-c2nc3ccccc3c(=O)n2-c2ccc(O)cc2)cc1	-3.92
Cc1cc(C)nc(SCCn2c(N3CCCCC3)nc3c2c(=O)n(C)c(=O)n3C)n1	-4.05
CC1=CC(=O)C(C(C)C)=C/C1=N/OC(=O)c1cccc([N+](=O)[O-])c1	7.36
COC(=O)c1c(NC(=O)c2ccc([N+](=O)[O-])o2)sc2c1CCN(C(C)C)C2.Cl	-25.1
Clc1ccc(N=C2SCC3CCCCN23)cc1 (stereo not shown)	-18.3
Cn1cc(S(=O)(=O)N2CCOCC2)cc1C(=O)Nc1ccc(Cl)cc1	-51
